Screens (PubChem BioAssay)
Rows were chosen to be rich in hits. Some 18% of all compounds tested hit in one or more screens of this group.
GCN5L2 inh: GCN5L2 (KAT2A) acetyltransferase inhibition. Q92830. GCN5L2 HAT assay, ThioGlo1 CoA-SH fluorescence. Potency, µM (top dose mostly 58.9 µM), usual class: inhibitors. 0.21% of 390,000 active
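Enzyme at 20nM final was mixed with library compounds for 15 min at room temperature. Peptide H3(1-25) at 75uM, acetyl-CoA at 70uM and ThioGlo1 at 50uM were then added. Plates were read immediately and after 20 min (Ex340nm/Em540nm).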
PLK1 PBD block: inhibitors of human PLK1 polo-box domain binding | P53350 | Plk1 PBD binding of FITC phosphopeptide, fluorescence polarization | Potency, µM, hits mostly inhibitors | 2.8% of 360,000 active; further: series mostly up to about 57 µM; nearly all actives have a fitted effect of over 65% in size
TDP1 cell noCPT: qHTS for Inhibitors of human tyrosyl-DNA phosphodiesterase 1 (TDP1): qHTS in cells in absence of CPT. Potency, µM (doses to about 46.2 µM), most hits filed as inhibitors. 15% of 420,000 active. DT40 Tdp1-/- hTDP1 cells, no CPT, ATP luminescence, 48 h; further: nearly all actives have a fitted effect of over 55% in size
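Compound effects on proliferation are scored in DT40 Tdp1-/-;hTDP1 cells in the absence of CPT. ATP levels (CellTiter-Glo luminescence) are recorded after a ≥48 hr, 37 °C incubation.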
TDP1 block: blocks human tyrosyl-DNA phosphodiesterase 1; recombinant TDP1, AlphaScreen DNA substrate cleavage; Potency, µM (doses to about 130 µM), hits mostly inhibitors; 0.28% of 350,000 active; AID 485290; further: nearly all actives have a fitted effect of over 40% in size
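E. coli-derived human Tdp1, 1 nM final. Cpd preinc 15 min RT; substrate 15 nM final, 5 min RT; AS bead mix 10 ug/ml final, 10 min RT. Signal loss = tyrosine-FITC cleavage. No-enzyme wells = max signal.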
VDR inh: inhibitors of human vitamin D receptor; VDR-SRC2-3 peptide fluorescence polarization, 2 h; P11473; Potency, µM, usual class: inhibitors; AID 504847; 0.93% of 400,000 active
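FP read-out; VDR + SRC2-3 coactivator peptide; 23 nl compound by pintool; 2 h RT incubation; reagents held at 4 deg C, protected from light.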
DT40 TDP1 CPT: DT40-hTDP1 cell growth loss with CPT. chicken DT40 Tdp1-/-;hTDP1 cells + 20 nM CPT, ATP luminescence, 48 h. Potency, µM (top dose mostly 46.2 µM), usual class: inhibitors. 12% of 420,000 active. AID 686979; further: nearly all actives have a fitted effect of over 55% in size
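Chicken DT40 Tdp1-/- cells stably complemented with human TDP1 were seeded at 400 cells/well in medium containing 20 nM camptothecin, exposed to pin-transferred compounds, and grown at 37 °C for at least 48 hr. Viability was read as ATP luminescence.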
Each line names hits and unclear results; the compound was inactive in the other large screens. The call rests on the fitted dose curve; in most records, active means well fitted curve in the direction sought with a large enough effect; inconclusive means small, poorly fitted or top-dose-only effect, or another doubt; inactive means no such curve, though single readings can be large; an effect the other way counts as inactive or inconclusive.

Cc1ccccc1CNC(=O)CCn1nc(C)c2c(C)n(-c3ccccc3)nc2c1=O	none
COc1cc(C(=O)OCCc2cc3ccccc3c(=O)o2)cc(OC)c1OC	TDP1 cell noCPT 5.8µM, DT40 TDP1 CPT 4.1µM
COc1ccc(-c2cc(-c3cccs3)c(C#N)c(SCC(=O)NCc3ccco3)n2)cc1	TDP1 cell noCPT 2.3µM, DT40 TDP1 CPT 1.8µM
O=C(CCC1N=C2c3ccccc3N=C(SCc3ccccc3Cl)N2C1=O)NCc1cccs1 (configuration not stated)	TDP1 cell noCPT 21µM, DT40 TDP1 CPT inconclusive (no result: PLK1 PBD block)
COc1ccc(-c2nc3cnc(Oc4cccc(Cl)c4)nc3n(C[C@H]3CCCO3)c2=O)cc1	GCN5L2 inh inconclusive (no result: PLK1 PBD block, TDP1 block)
O=C(/C=C/Sc1ccccc1)c1ccc(Cl)cc1	TDP1 cell noCPT 16µM, VDR inh 56µM, DT40 TDP1 CPT inconclusive
CC1CCC2(CC1)C(Nc1cccc(Cl)c1)=NC(=S)N2CC#N (configuration not stated)	TDP1 cell noCPT 16µM, DT40 TDP1 CPT inconclusive
CN1C[C@@H]2[C@@H]3C(=O)N(C)C(=O)[C@@H]3[C@](Cc3ccccc3)(C1=O)N2C(=O)c1ccc(F)cc1	none (no result: GCN5L2 inh, TDP1 block)
Cn1cc(P(=O)(c2ccccc2)c2ccccc2)c2ccccc21	none (no result: GCN5L2 inh, PLK1 PBD block, TDP1 cell noCPT, VDR inh, DT40 TDP1 CPT)
O=C(C1CCCO1)N1CCN(Cc2c(O)ccc3ccccc23)CC1 (configuration not stated)	PLK1 PBD block 12µM, VDR inh 50µM
CCOC(=O)CN1C(=O)C(CC)Oc2ccccc21 (configuration not stated)	none
Cc1ccccc1N=C1Nc2ccccc2N[C@]12C[C@H]1CCC(=O)N3CC[C@@H](C2)[C@@H]13	none (no result: GCN5L2 inh, TDP1 block)
Cc1ccc2ncnc(NCc3ccco3)c2c1	TDP1 cell noCPT 4.5µM, DT40 TDP1 CPT 7.1µM (no result: GCN5L2 inh, PLK1 PBD block)
CCOC(=O)c1nnn(-c2nc(N(C)C)nc(N(C)C)n2)c1C	none
OCCC1CN(Cc2cnc(-c3cccc4ccccc34)nc2)CCN1C1CCCCC1 (configuration not stated)	TDP1 cell noCPT 18µM, DT40 TDP1 CPT 23µM
COc1ccc(-c2cn3cc(C)ccc3n2)cc1F	PLK1 PBD block 9.5µM, TDP1 cell noCPT inconclusive, VDR inh inconclusive, DT40 TDP1 CPT inconclusive
O=C1CCCC2=C1C1(CCCC1)N=C(Nc1nc3cc4ccccc4cc3o1)N2	none (no result: GCN5L2 inh, PLK1 PBD block, TDP1 cell noCPT, VDR inh, DT40 TDP1 CPT)
CCc1nc2ccc(C(=O)NCc3cc(OC)ccc3OC)cc2nc1CC	TDP1 cell noCPT inconclusive, DT40 TDP1 CPT 16µM (no result: PLK1 PBD block)
O=C(CC(c1cccs1)N1Cc2ccccc2C1=O)Nc1ccccc1F (configuration not stated)	TDP1 cell noCPT 21µM, DT40 TDP1 CPT inconclusive (no result: PLK1 PBD block)
CCCCNC(=O)[C@@H]1CC=C[C@@H]2CCN(CCCC)C(=O)[C@@H]21	TDP1 cell noCPT inconclusive (no result: GCN5L2 inh, PLK1 PBD block, TDP1 block, VDR inh)
CCN1CCN(CCNC(=O)c2ccc(/C=C3/Sc4ccccc4N(Cc4cccc(Cl)c4)C3=O)cc2)CC1	TDP1 cell noCPT 18µM, DT40 TDP1 CPT 18µM
O=C(O)c1ccc(NS(=O)(=O)c2cccc3cccnc23)cc1	none
CCOC(=O)N1CCC(N2C(=O)c3ccccc3C2Nc2ccc(S(=O)(=O)N(CC)CC)cc2)CC1 (configuration not stated)	TDP1 cell noCPT inconclusive, DT40 TDP1 CPT inconclusive
O=CN(Cc1nc2ccccc2[nH]1)c1ccc(C(=O)O)cc1	none (no result: GCN5L2 inh, TDP1 block)
Cc1ccc(C(O)c2ncc(-c3ccc(F)cc3)[nH]2)c(C)c1 (configuration not stated)	TDP1 cell noCPT inconclusive, DT40 TDP1 CPT inconclusive (no result: GCN5L2 inh, TDP1 block, VDR inh)
CCCCCCSc1nnc2c(n1)OC(C)Nc1ccc(Br)cc1-2 (configuration not stated)	none (no result: PLK1 PBD block, TDP1 block)
CCNC(=O)C1CCCN(C(=O)c2ccc(OC)c(OC)c2)CC1 (configuration not stated)	none (no result: GCN5L2 inh, TDP1 block, VDR inh)
Cc1c(Cl)cccc1NC(=O)CC(c1cccs1)N1Cc2ccccc2C1=O (configuration not stated)	TDP1 cell noCPT inconclusive, DT40 TDP1 CPT 16µM (no result: PLK1 PBD block)
